Results filed as inconclusive are left out. Activity calls are given as the source filed them. Calls follow the shape of the full dose curve.
Legend:
[1] = molecular target: Acetylcholinesterase (Homo sapiens) (UniProt P22303); experiment: Acetylcholinesterase (AChE) small molecule antagonists: colormetric cell-based qHTS assay (AID 1347395); also: nearly all actives have a fitted effect of over 30% in size
In short: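 Endogenous AChE of human neuroblastoma SH-SY5Y cells was measured with an Ellman-type DTNB/acetylthiocholine mix. Compound pretreatment lasted 30 min at 37 C; substrate reaction ran 90 min at 37 C.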

[2] = molecular target: Acetylcholinesterase (Homo sapiens) (UniProt P22303); experiment: Acetylcholinesterase (AChE) small molecule antagonists: enzyme-based qHTS assay (AID 1347397); details: Potency: AChE enzyme activity inhibition; outcome: AChE enzyme activity inhibition; also: nearly all actives have a fitted effect of over 55% in size
In short: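 Human recombinant acetylcholinesterase; substrate acetylthiocholine; thiocholine quantified with DTNB (colorimetric). Compound preincubation 30 min RT; reaction 10 min RT.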

[3] = molecular target: Acetylcholinesterase (Homo sapiens) (UniProt P22303); experiment: Acetylcholinesterase (AChE) small molecule antagonists: fluorescence cell-based qHTS assay (AID 1347398); details: Potency: AChE activity; outcome: AChE activity; also: nearly all actives have a fitted effect of over 50% in size
In short: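 Thiocholine generated from acetylthiocholine by SH-SY5Y cell AChE is detected with Thiolite Green (Ex/Em 490/520 nm) after 40 min at room temperature, following 30 min compound pretreatment at 37 C.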

[4] = molecular target: Acetylcholinesterase (Homo sapiens) (UniProt P22303); experiment: Acetylcholinesterase (AChE) small molecule antagonists: enzyme-based qHTS assay with human liver microsomes (AID 1347399); details: Potency: qHTS inhibition; outcome: qHTS inhibition; also: nearly all actives have a fitted effect of over 60% in size
In short: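 Recombinant human AChE (50 mU/mL in the enzyme mix) and human liver microsomes (0.25 mg/mL final) were preincubated with compound and NADPH (0.25 mg/mL final) for 30 min at 37 C. Acetylthiocholine/DTNB was then added; thiocholine was read colorimetrically after 10 min at room temperature.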
% is scaled to controls: 0 for no effect and ±100 for the full control effect.

Chain of Acetylcholinesterase (Homo sapiens) (P22303 whole entry, looked up): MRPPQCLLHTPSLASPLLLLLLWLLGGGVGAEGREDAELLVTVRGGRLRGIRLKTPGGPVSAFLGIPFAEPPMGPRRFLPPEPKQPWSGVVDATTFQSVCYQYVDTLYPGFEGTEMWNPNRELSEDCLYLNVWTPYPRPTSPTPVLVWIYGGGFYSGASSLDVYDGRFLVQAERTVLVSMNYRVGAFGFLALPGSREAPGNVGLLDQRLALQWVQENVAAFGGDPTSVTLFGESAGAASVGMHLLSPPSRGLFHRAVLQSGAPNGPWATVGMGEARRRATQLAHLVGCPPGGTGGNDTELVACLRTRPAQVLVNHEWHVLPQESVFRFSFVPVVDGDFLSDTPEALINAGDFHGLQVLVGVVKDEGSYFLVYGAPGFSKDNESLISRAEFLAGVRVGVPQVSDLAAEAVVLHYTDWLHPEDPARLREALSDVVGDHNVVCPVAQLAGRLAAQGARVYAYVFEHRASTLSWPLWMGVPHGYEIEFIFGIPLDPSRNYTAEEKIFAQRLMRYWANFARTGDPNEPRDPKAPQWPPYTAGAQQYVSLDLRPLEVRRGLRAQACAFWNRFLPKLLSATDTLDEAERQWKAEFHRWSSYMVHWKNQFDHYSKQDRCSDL

COc1cc(Cl)c(OC)cc1N
inactive: Potency [1] | Potency [2] | Potency [3] | Potency [4]

CCc1cccc(CC)c1NC(=O)CN(CC(=O)O)CC(=O)O
inactive: Potency [1] | Potency [2] | Potency [3] | Potency [4]

CCCCOCCOC(=O)COc1nc(Cl)c(Cl)cc1Cl
inactive: Potency [1] | Potency [2] | Potency [3] | Potency [4]

O/N=C/C=N/O
inactive: Potency [1] | Potency [2] | Potency [3] | Potency [4]

CCCCCCCC/C=C\CCCCCCCCO
inactive: Potency [1] | Potency [2] | Potency [3] | Potency [4]

O=C1CCCC(=O)C1
inactive: Potency [1] | Potency [2] | Potency [3] | Potency [4]

O=C1OC(=O)c2cc(Oc3ccc4c(c3)C(=O)OC4=O)ccc21
inactive: Potency [1] | Potency [2] | Potency [3] | Potency [4]

c1ccc2cc3c4ccccc4c4ccccc4c3cc2c1
inactive: Potency [1] | Potency [2] | Potency [3] | Potency [4]

SC1CCCCC1
inactive: Potency [1] | Potency [2] | Potency [3] | Potency [4]

C[C@@H](O)[C@H]1C(=O)N2C(C(=O)O)=C(SCCN=CN)C[C@H]12
inactive: Potency [1] | Potency [2] | Potency [3] | Potency [4]

CC1(C)C(=O)N(CO)C(=O)N1CO
inactive: Potency [1] | Potency [2] | Potency [3] | Potency [4]

Cc1ccccc1C#N
inactive: Potency [1] | Potency [2] | Potency [3] | Potency [4]

Nc1ccn([C@@H]2O[C@H](CO)[C@@H](O)C2(F)F)c(=O)n1
inactive: Potency [1] | Potency [2] | Potency [3] | Potency [4]

CC(=O)O[C@@H]1CC2CCC1(C)C2(C)C (stereo partly specified)
inactive: Potency [1] | Potency [2] | Potency [3] | Potency [4]

OCCCC1CCCCC1
inactive: Potency [1] | Potency [2] | Potency [3] | Potency [4]

CC(=O)c1cccc([N+](=O)[O-])c1
inactive: Potency [1] | Potency [2] | Potency [3] | Potency [4]

CCC(C(=O)OCCOCCN(CC)CC)c1ccccc1 (stereo unspecified)
inactive: Potency [1] | Potency [2] | Potency [3] | Potency [4]

O=C(O)C(=O)Cc1c[nH]c2ccccc12
inactive: Potency [1] | Potency [2] | Potency [3] | Potency [4]

FC(F)(F)C(F)(F)C(F)(F)C(F)(F)C(F)(F)C(F)(F)C(F)(F)C(F)(F)Br
inactive: Potency [1] | Potency [2] | Potency [3] | Potency [4]

CCC(CC)CO
inactive: Potency [1] | Potency [2] | Potency [3] | Potency [4]

O=C(CS)OCCOC(=O)CS
inactive: Potency [1] | Potency [2] | Potency [3] | Potency [4]

Cc1ccc2ccc3cccc4ccc1c2c34
inactive: Potency [1] | Potency [2] | Potency [3] | Potency [4]

CCNC(=O)C1CC(C)CCC1C(C)C (stereo unspecified)
inactive: Potency [1] | Potency [2] | Potency [3] | Potency [4]

C=CC(C)(CCC=C(C)C)OC=O (stereo unspecified)
inactive: Potency [1] | Potency [2] | Potency [3] | Potency [4]

C=CC(C)C#N (stereo unspecified)
inactive: Potency [1] | Potency [2] | Potency [3] | Potency [4]

CCCCCCCCC(C)=O
inactive: Potency [1] | Potency [2] | Potency [3] | Potency [4]

CCCCCCOC(=O)CCC
inactive: Potency [1] | Potency [2] | Potency [3] | Potency [4]

O=C1c2ccccc2C(=O)c2c(Cl)cccc21
inactive: Potency [1] | Potency [2] | Potency [3] | Potency [4]

CCCCCCOc1ccccc1C(N)=O
inactive: Potency [1] | Potency [2] | Potency [3] | Potency [4]

C/C=C/C(=O)CC
inactive: activity, negative = inhibition [1] 0.402% [at 23.6 µM] | activity change, negative = inhibition [2] 0.0718% [at 23.6 µM] | activity change, negative = inhibition [3] -7.93% [at 23.8 µM] | activity change, negative = inhibition [4] -3.23% [at 23.6 µM]

O=C(O)CO
inactive: Potency [1] | Potency [2] | Potency [3] | Potency [4]

C=C(C)C(=O)OCC(O)COc1ccc(C(C)(C)c2ccc(OCC(O)COC(=O)C(=C)C)cc2)cc1 (stereo unspecified)
inactive: Potency [1] | Potency [2] | Potency [3] | Potency [4]

CCCC(C)C=O (stereo unspecified)
inactive: Potency [1] | Potency [2] | Potency [3] | Potency [4]

CCCCCCCCCCCC(=O)[O][Sn]([CH2]CCC)([CH2]CCC)[O]C(=O)CCCCCCCCCCC
inactive: Potency [1] | Potency [2] | Potency [3] | Potency [4]
